The values that follow come from the supplement of paper PMC12808144.

The structures appear in SMILES notation. Values without a mark were called inactive.

One test has as its system NHEM-hTERT. The experiment in a line: cell viability relative to DMSO control (fraction of DMSO control); higher = less cytotoxic, active = 0.5 or less. The conditions noted are these: 1 µM; 120 h. Summed up:
(§1)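 For 120 h, duplicate wells of 384-well plates held 1 µM of each of 315 approved anti-cancer drugs (TargetMol), spotted acoustically before cells were added in 40 µl per well. Immortalized NHEM-hTERT melanocytes were seeded at 2500/well, and patient-derived Mel-DCC-11 plus its resistant subline Mel-DCC-11-R at 1500/well. The subline was run both without and with 8 µM of its selecting drug, and ATPlite 1step luminescence was read. Viability was normalised to vehicle-treated wells and averaged over the two replicates.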

The subject of a further test is Mel-DCC-11-R. Kind of test: cell viability relative to DMSO control (fraction of DMSO control); higher = less cytotoxic, active = 0.8 or less. To be noted: 1 µM, 120 h. Summed up: as §1

As for `COc1cc2c(N3CCN(C(=O)Nc4ccc(OC(C)C)cc4)CC3)ncnc2cc1OCCCN1CCCCC1` [Tandutinib], the cell viability in the test on NHEM-hTERT was 1.15.
Regarding `CN1[C@@H]2CCC[C@H]1C[C@@H](NC(=O)c1nn(C)c3ccccc13)C2.Cl` [Granisetron hydrochloride], the cell viability is 1.07 with NHEM-hTERT, 0.924 with Mel-DCC-11-R (vemurafenib co-treatment 0 µM) and 1.07 with Mel-DCC-11-R (vemurafenib co-treatment 8 µM).
As to `C=CC(=O)Nc1cc(Nc2nccc(-c3cn(C)c4ccccc34)n2)c(OC)cc1N(C)CCN(C)C.CS(=O)(=O)O` [Osimertinib mesylate], the cell viability in the test with NHEM-hTERT is 1.14.
`O=C(O)CCc1nc2ccccc2[nH]1` [Procodazole]: in the test with NHEM-hTERT, the cell viability was 1.02.
As for `CCCCCCCCCCCCCC(=O)[O-].CCCCCCCCCCCCCC(=O)[O-].N[C@@H]1CCCC[C@H]1N.[Pt+2]` [Miriplatin], the results for the cell viability in the test on NHEM-hTERT, in the test on Mel-DCC-11-R (vemurafenib co-treatment 0 µM) and in the test with Mel-DCC-11-R (vemurafenib co-treatment 8 µM) were 1.03, 1.04 and 1.03, respectively.
As for `C=CC(=O)Nc1cccc(Nc2nc(Nc3ccc(N4CCN(C(C)=O)CC4)cc3OC)ncc2C(F)(F)F)c1` [Rociletinib], the cell viability was 0.71 in the test with NHEM-hTERT, 0.855 in the test with Mel-DCC-11-R (vemurafenib co-treatment 0 µM) and 0.836 in the test on Mel-DCC-11-R (vemurafenib co-treatment 8 µM).
As to `CC[C@]1(O)C[C@H]2CN(CCc3c([nH]c4ccccc34)[C@@](C(=O)OC)(c3cc4c(cc3OC)N(C=O)[C@H]3[C@@](O)(C(=O)OC)[C@H](OC(C)=O)[C@]5(CC)C=CCN6CC[C@]43[C@@H]65)C2)C1.O=S(=O)(O)O` [Vincristine sulfate], in the test with NHEM-hTERT, the cell viability is 0.642.
In the case of `COc1cc2c(Oc3ccc4[nH]c(C)cc4c3F)ncnc2cc1OCCCN1CCCC1` [Cediranib], the cell viability in the test with NHEM-hTERT was 0.891; in the test on Mel-DCC-11-R (vemurafenib co-treatment 0 µM) it was 0.853; in the test on Mel-DCC-11-R (vemurafenib co-treatment 8 µM), 0.728 (active).
For the compound `C[C@@H](CN1CC(=O)NC(=O)C1)N1CC(=O)NC(=O)C1.Cl` [Dexrazoxane HCl], the cell viability in the test on NHEM-hTERT is 1.2.
For `CS(=O)(=O)c1ccc(C(=O)Nc2ccc(Cl)c(-c3ccccn3)c2)c(Cl)c1` [Vismodegib], the cell viability with NHEM-hTERT was 0.961.
In the case of `CCCS(=O)(=O)Nc1ccc(F)c(C(=O)c2c[nH]c3ncc(-c4ccc(Cl)cc4)cc23)c1F` [Vemurafenib], in the test with NHEM-hTERT, the cell viability is 0.746.
With `N#CC[C@H](C1CCCC1)n1cc(-c2ncnc3[nH]ccc23)cn1` [(R)-Ruxolitinib], the cell viability in the test with NHEM-hTERT was 1.1.
On to `Nc1cccc2c1CN(C1CCC(=O)NC1=O)C2=O` (centres undefined) [Lenalidomide], for which the results for the cell viability with NHEM-hTERT, in the test on Mel-DCC-11-R (vemurafenib co-treatment 0 µM) and in the test on Mel-DCC-11-R (vemurafenib co-treatment 8 µM) were 0.996, 0.713 (active) and 1.01, respectively.
On the same counts, the results for `Cc1c(C)c2c(c(C)c1O)CCC(C)(COc1ccc(CC3SC(=O)NC3=O)cc1)O2` (centres undefined) [Troglitazone] are 1.05, 1.01 and 1.12.
Take `NC(=O)NO` [Hydroxyurea]: the cell viability with NHEM-hTERT was 1.1; with Mel-DCC-11-R (vemurafenib co-treatment 0 µM), 1.09; in the test on Mel-DCC-11-R (vemurafenib co-treatment 8 µM), 0.655 (active).
Regarding `COc1cc(C[C@H]2C(=O)OC[C@@H]2Cc2ccc(OC)c(OC)c2)ccc1O` [Arctigenin], the cell viability in the test with NHEM-hTERT was 1.21.
On the same count and under the same terms, the result for `O=C(CCCCCCNC(=O)c1cnc(N(c2ccccc2)c2ccccc2)nc1)NO` [Rocilinostat] reads 0.847.
As to `O=c1ccn([C@@H]2O[C@H](CO)[C@@H](O)[C@H]2O)c(=O)[nH]1` [Uridine], the figures for the cell viability with NHEM-hTERT, in the test on Mel-DCC-11-R (vemurafenib co-treatment 0 µM) and with Mel-DCC-11-R (vemurafenib co-treatment 8 µM) were 1.05, 0.931 and 1.09, respectively.
Turning to `C=C1CC[C@@H]2[C@](C)(CO)[C@H](O)CC[C@@]2(C)[C@@H]1C/C=C1/C(=O)OC[C@H]1O` [Andrographolide], the cell viability with NHEM-hTERT was 1.17; in the test on Mel-DCC-11-R (vemurafenib co-treatment 0 µM) it was 0.887; in the test with Mel-DCC-11-R (vemurafenib co-treatment 8 µM) it was 1.02.
With `CCc1cc2c(cc1N1CCC(N3CCOCC3)CC1)C(C)(C)c1[nH]c3cc(C#N)ccc3c1C2=O` [Alectinib], the cell viability is 0.977 in the test on NHEM-hTERT, 1.12 in the test on Mel-DCC-11-R (vemurafenib co-treatment 0 µM) and 0.888 in the test on Mel-DCC-11-R (vemurafenib co-treatment 8 µM).
Regarding `Cl.N=C1CCCN1Cc1[nH]c(=O)[nH]c(=O)c1Cl` [Tipiracil hydrochloride], the cell viability in the test with NHEM-hTERT is 0.914; in the test with Mel-DCC-11-R (vemurafenib co-treatment 0 µM), 0.816; in the test with Mel-DCC-11-R (vemurafenib co-treatment 8 µM), 0.877.
Regarding `CC1(C)[C@@H](O[C@H]2O[C@H](C(=O)O)[C@@H](O)[C@H](O)[C@H]2OC2O[C@H](C(=O)O)[C@@H](O)[C@H](O)[C@H]2O)CC[C@]2(C)[C@H]3C(=O)C=C4[C@@H]5C[C@@](C)(C(=O)O)CC[C@]5(C)CC[C@@]4(C)[C@]3(C)CC[C@@H]12` (some centres undefined) [Glycyrrhizin], in the test on NHEM-hTERT, the cell viability is 1.01.
Regarding `Nc1nc(F)nc2c1ncn2[C@@H]1O[C@H](COP(=O)(O)O)[C@@H](O)[C@@H]1O` [Fludarabine Phosphate], in the test with NHEM-hTERT, the cell viability is 1.2.
As to `COc1ccc(C[C@H](N)C(=O)N[C@H]2[C@@H](O)[C@H](n3cnc4c(N(C)C)ncnc43)O[C@@H]2CO)cc1.Cl.Cl` [Puromycin dihydrochloride], the cell viability is 0.467 (active) in the test with NHEM-hTERT, 0.309 (active) in the test with Mel-DCC-11-R (vemurafenib co-treatment 0 µM) and 0.58 (active) in the test on Mel-DCC-11-R (vemurafenib co-treatment 8 µM).
Take `CS(=O)(=O)CCNCc1ccc(-c2ccc3ncnc(Nc4ccc(OCc5cccc(F)c5)c(Cl)c4)c3c2)o1.Cc1ccc(S(=O)(=O)O)cc1.Cc1ccc(S(=O)(=O)O)cc1` [Lapatinib Ditosylate]: the results for the cell viability in the test on NHEM-hTERT, in the test on Mel-DCC-11-R (vemurafenib co-treatment 0 µM) and in the test on Mel-DCC-11-R (vemurafenib co-treatment 8 µM) were 1.13, 1.27 and 0.885, respectively.
Consider `CC1=C(/C=C/C(C)=C/C=C/C(C)=C\C(=O)O)C(C)(C)CCC1` [Isotretinoin], for which the cell viability with NHEM-hTERT was 1.04; in the test with Mel-DCC-11-R (vemurafenib co-treatment 0 µM) it was 0.938; in the test with Mel-DCC-11-R (vemurafenib co-treatment 8 µM), 1.3.
